Source: PubChem BioAssay
Sampled rows, rich in hits. Any-hit rate of the full collection: about 7.4%.
Luciferase inh = inhibitors of firefly (Photinus pyralis) luciferase; P08659; purified P. pyralis luciferase, luminescence, biochemical; Potency, µM (highest dose often 115 µM), hits mostly inhibitors; 76,000 compounds, 2.5% hits; AID 1347043; further: nearly all actives have a fitted effect of over 65% in size
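Inhibitors were tested against purified firefly luciferase in a biochemical, low-substrate format (both substrates at 10uM) and luminescence measured with a CCD imager.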
HEK293 viab = counter-screen for SNCA expression inhibitors: cell viability. HEK-293-SNCA-luc viability, GF-AFC fluorescence, 24 h. Potency, µM (highest dose often 57.1 µM), without a hit: at the top dose activity change, negative = cytotoxicity, actives largely listed as cytotoxic. 150,000 compounds, 0.12% hits. AID 1671193;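 further: 0% = DMSO-treated cells and -100% = medium-only wells without cells; nearly all actives have a fitted effect of over 30% in size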
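HEK-293-SNCA-luc cells (1500/well) plated 24 h, then exposed 24 h to a dilution series; GF-AFC added 30 min at 37C, fluorescence 405/540 nm; normalised to medium-only and DMSO wells, Hill fit.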
HEK cytotox = HEK 293 cell cytotoxicity. HEK 293 viability, ATP luminescence (CellTiter-Glo), 48-72 h. Potency, µM (titrated, usually from 115 µM), for the others: at the top dose activity change, negative = cytotoxicity, most hits filed as inhibitors. 94,000 compounds, 6.6% hits; further: nearly all actives have a fitted effect of over 60% in size
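ATP-coupled CellTiter-Glo luminescence served as viability read-out, recorded 10 min after reagent addition at room temperature. HEK 293 cells, 250 cells/well, had been incubated with pintool-transferred compound for 48 or 72 hr at 37 degree Celsius.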
3T3 cytotox = kills NIH 3T3 cells | NIH 3T3 viability, CellTiter-Glo ATP luminescence, 48-72 h | Potency, µM (titrated, usually from 96.7 µM), for the others: at the top dose activity change, negative = cytotoxicity, actives largely listed as inhibitors | 94,000 compounds, 4.3% hits | AID 1345082; further: nearly all actives have a fitted effect of over 55% in size
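First NIH 3T3 cells are plated at 400 cells/well; next compound is pinned in; then plates incubate 48 or 72 hr at 37 °C; finally CellTiter-Glo is added and luminescence read after 10 min.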
SNCA expr inh = reduces expression of the alpha-synuclein gene; 140,000 compounds, 0.17% hits; AID 1671194; Potency, µM (series often up to 57.2 µM), inactives show top-dose activity change, negative = inhibition, hits mostly inhibitors; HEK-293 SNCA-luciferase knock-in, luminescence, 24 h;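 further: plate controls were DMSO cells for no effect and cell-free wells for full effect; nearly all actives have a fitted effect of over 45% in size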
hNpr1 antagonist = antagonists of human natriuretic peptide receptor Npr1. Potency, µM (doses to about 46.3 µM), for the others: at the top dose activity change, negative = inhibition, usual class: inhibitors. 76,000 compounds, 1.6% hits. HEK293 hNpr1 GloSensor cGMP, ANP-stimulated luminescence; calls by dose curve; further: nearly all actives have a fitted effect of over 60% in size
Target sequence (P16066 whole entry, looked up): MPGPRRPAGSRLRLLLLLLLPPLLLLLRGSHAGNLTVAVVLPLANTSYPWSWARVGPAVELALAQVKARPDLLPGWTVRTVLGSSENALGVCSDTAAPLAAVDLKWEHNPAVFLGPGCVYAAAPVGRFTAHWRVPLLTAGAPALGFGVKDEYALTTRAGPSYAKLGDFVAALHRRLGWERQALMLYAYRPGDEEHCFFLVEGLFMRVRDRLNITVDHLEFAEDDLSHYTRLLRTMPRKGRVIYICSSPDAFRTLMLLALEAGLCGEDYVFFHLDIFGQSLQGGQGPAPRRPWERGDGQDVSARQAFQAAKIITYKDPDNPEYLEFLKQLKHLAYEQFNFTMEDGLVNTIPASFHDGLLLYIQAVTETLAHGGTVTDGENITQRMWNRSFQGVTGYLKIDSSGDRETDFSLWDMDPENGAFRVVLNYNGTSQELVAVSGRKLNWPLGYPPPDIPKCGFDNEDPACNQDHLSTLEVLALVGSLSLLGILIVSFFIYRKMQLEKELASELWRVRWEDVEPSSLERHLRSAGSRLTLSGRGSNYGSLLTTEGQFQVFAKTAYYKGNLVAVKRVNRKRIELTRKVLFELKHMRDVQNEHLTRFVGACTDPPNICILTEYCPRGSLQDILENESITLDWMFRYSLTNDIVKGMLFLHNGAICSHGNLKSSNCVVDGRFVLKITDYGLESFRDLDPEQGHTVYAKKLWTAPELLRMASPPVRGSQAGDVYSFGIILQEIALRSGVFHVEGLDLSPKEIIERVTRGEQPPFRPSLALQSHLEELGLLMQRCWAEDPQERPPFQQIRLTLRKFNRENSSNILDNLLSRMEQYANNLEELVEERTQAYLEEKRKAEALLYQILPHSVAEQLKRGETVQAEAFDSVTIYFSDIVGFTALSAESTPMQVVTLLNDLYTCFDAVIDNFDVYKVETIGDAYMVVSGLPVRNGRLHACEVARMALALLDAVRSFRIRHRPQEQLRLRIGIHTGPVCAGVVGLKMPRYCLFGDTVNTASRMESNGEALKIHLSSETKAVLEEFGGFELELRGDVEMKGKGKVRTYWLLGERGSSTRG
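Compound pre-incubated 30 min at room temperature on GloSensor-loaded HEK293 cells stably carrying hNpr1 and the pGS-40F cGMP biosensor. Stimulation uses hNppA at 0.1 nM final; luminescence is taken at baseline and 20 min post-agonist.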
* hit, by the source's call; i = inactive; ? = inconclusive; / = no result given; ! = not active in a repeat; [ ] = dose if it differs, or a comment. Unless noted, the call rests on the fitted dose curve; in most records, active means well fitted curve in the direction sought with a large enough effect; inconclusive means small, poorly fitted or top-dose-only effect, or another doubt; inactive means no such curve, though single readings can be large; an effect the other way counts as inactive or inconclusive. Unless noted, on the % scale 0 is the no-effect control and ±100 the full control effect; potency means the concentration at half of the fitted maximal effect.

SMILES | Luciferase inh | HEK293 viab | HEK cytotox | 3T3 cytotox | SNCA expr inh | hNpr1 antagonist
O=[S+]([O-])(c1ccccc1)N1CCN(c2nccc(Nc3ccccc3Cl)n2)CC1 | / | -2% | ? | 28µM* | ? | /
O=C(NC1CC1)c1cn2cc(-c3cccc(C(F)(F)F)c3)sc2n1 | / | -3% | ? | ? | 79% | /
COc1ccc(Nc2ccnc(N3CCN(C(=O)Nc4ccccc4)CC3)n2)cc1 | / | -6% | 25µM* | ? | -6% | /
COc1ccc2nc([C@H]3CCN(CC(C)C)C3)[nH]c2c1 | i | -5%[87.6 µM] | 89µM* | 112µM* | 100%[87.6 µM] | -14%[70.6 µM]
COc1ccc(C2Cn3nnc(C(=O)N4CCC(C(=O)Nc5cc(C)cc(C)c5)CC4)c3CO2)cc1 (stereo not given) | i | -2% | 35µM* | 45µM* | ? | 0%
CC(C)C(=O)N1CCC2(CC1)OC(=O)N(Cc1ccccc1C#N)C2(C)c1ccccc1 (stereo not given) | i | 1%[87.6 µM] | -9%[172 µM] | ? | 14%[87.6 µM] | -3%[70.6 µM]
CN(c1ccccc1)c1cc(=O)c2ccnc(-c3cccnc3)c2o1 | i | -3%[87.6 µM] | -28%[172 µM] | 18µM* | ? | 7%[70.6 µM]
COC(=O)CNC(=O)C1CCCN(c2nccc(Nc3ccc(OC)cc3)n2)C1 (stereo not given) | / | 2%[12.5 µM] | ? | ? | 12% | /
O=C1Nc2ccccc2CC12CCN2Cc1ccc(F)cc1 (stereo not given) | i | -1%[87.6 µM] | ? | -25%[138 µM] | -5%[87.6 µM] | 0%[70.6 µM]
O=C1Nc2ccccc2CC12CCN2Cc1ccc(OC(F)(F)F)cc1 (stereo not given) | i | 1% | 45µM* | ? | -11% | -15%
CC(NC(=O)c1csc2nc(-c3cccc(C(F)(F)F)c3)cn12)c1ccncn1 (stereo not given) | 40µM* | 4% | ? | ? | 47% | 0%
CC(NC(=O)c1ccc(Cn2ccn3nc4c(c3c2=O)CCCC4)cc1)c1ccccc1 (stereo not given) | i | -5% | ? | ? | -13% | -15%
CCn1ncc(NC(=O)Cn2ncc3cc(-c4cccc(OC)c4)ccc32)n1 | ? | -22% | -57% | -67% | 59% | ?
Cc1cc(C)n(CCC(=O)N2CCC(c3noc(C4CC4)n3)C2)n1 (stereo not given) | i | 11% | -6% | i | 4% | -2%
O=C(NC1CN(c2ccnc3ccnn23)C1)C1CCCC1 | / | 4%[87.6 µM] | i | 0%[138 µM] | -5%[87.6 µM] | /
CN1C[C@@H](NS(=O)(=O)c2ccccc2)C[C@H]1c1nc(-c2ccccn2)no1 | 22µM* | -17%[87.6 µM] | -27%[172 µM] | ? | -11%[87.6 µM] | -28%[70.6 µM]
NCCCCN(Cc1nc2ccccc2[nH]1)[C@H]1CCCc2cccnc21 | / | -13%[23.9 µM] | / | / | / | /
Cc1cc(NC(=O)c2ccc3c(c2)N(C)C2CCCN2C3=O)ccc1Br (stereo not given) | ? | -1%[12.5 µM] | 3% | i | 129% | -6%
FC1CCN(Cc2cn(Cc3ccccc3)nc2-c2cc3ccccc3o2)CC1 | i | -28% | 32µM* | ? | 8% | -3%
CCN1CCN(c2ncnc3c2cnn3-c2cccc(C)c2)CC1 | / | -22% | / | / | 58% | /
Cc1ccsc1-c1nc(C2CC(=O)N(C3CCCCC3)C2)no1 (stereo not given) | i | 7% | 79µM* | -25% | 25% | -2%
COc1cccc(CN2CCc3nc(C(=O)Nc4cccnc4)oc3CC2)c1 | 22µM* | 1%[87.6 µM] | ? | ? | 102%[87.6 µM] | ?
Cc1ccc(-c2ncc(C(=O)NCc3ccccc3Cl)c(-c3ccncc3)n2)cc1 | i | ? | ? | ? | ? | -4%
CC#CCn1cc2c3c(cccc31)[C@H](CC(C)C)N[C@H](C(=O)NC1CC1)C2 | i | ? | 89µM* | ? | ? | -11%[70.6 µM]
CCS(=O)(=O)Nc1ccc2[nH]c(O)c(C(=Nc3ccc(CN4CCCCC4)cc3)c3ccccc3)c2c1 | / | ? | / | / | 1.2µM* | /
SMILES | Luciferase inh | HEK293 viab | HEK cytotox | 3T3 cytotox | SNCA expr inh | hNpr1 antagonist
O=C(Nc1ccccc1)N1CCC(F)(c2nc(Cc3ccccc3)no2)CC1 | / | 5% | ? | ? | 48% | /
O=C(Cc1cccc(Cl)c1)NC1CCN(c2nc3ncccc3o2)C1 (stereo not given) | / | 3%[87.6 µM] | -19%[172 µM] | -25%[138 µM] | -3%[87.6 µM] | /
COc1ccc(CN2CCCC3(C2)C(=NC2CCCC2)NC(=O)N3c2cccnc2)cc1 (stereo not given) | / | 5% | -10% | 22µM* | -25% | /
Cn1cc(-c2cnc3[nH]cc(CC(=O)N4CCCC4)c3c2)cn1 | i | 4%[87.6 µM] | -29%[172 µM] | 32µM* | ? | 9%[70.6 µM]
COc1cccc(-c2cc(C3CCN(S(=O)(=O)c4ccc(C#N)cc4)CC3)[nH]n2)c1 | i | 3% | 28µM* | 28µM* | 5% | ?
O=C(NC1CC1)c1ccc2nnc(Cc3ccc(Cl)cc3)n2c1 | / | -10% | ? | ? | -20% | /
Nc1nc2c(ncn2COC(CO)CO)c(=O)[nH]1 | / | -18% | / | / | 0.086µM*! | /
CCOC(=O)C1CCN(C(=O)c2cc(-c3ccccc3OC)c3nncn3n2)CC1 | / | -4% | -23% | -23% | 18% | /
Clc1ccc(-c2cnc([C@@H]3COCCN3Cc3ccccn3)[nH]2)cc1 | i | -1%[87.6 µM] | ? | ? | -28%[87.6 µM] | -4%[70.6 µM]
O=C(NCC(F)(F)F)c1ccc2oc(-c3ccncc3)nc2c1 | / | 5% | ? | ? | 67% | /
CS(=O)(=O)Nc1ccc(C2(C(=O)NCc3ccc(F)cc3)CCCCC2)cc1 | i | 0% | -8% | -12% | -5% | 3%
COc1ccc(C2(C(=O)N3CCCCCC3c3nc(C4CC4)no3)CC2)cc1 (stereo not given) | i | -8% | ? | ? | -29% | -15%
Cc1nc(-c2ccccc2)n(CC(=O)Nc2ccc(Cl)cc2)c(=O)c1CCO | i | ? | ? | -29% | 12% | -18%
O=C(NCCc1ccc(F)cc1)C1CCCN(Cc2cccc(-c3ccc(F)cc3F)c2)C1 (stereo not given) | / | -9% | 40µM* | ? | -22% | /
CC(C)Cn1c(=O)c(C(=O)N2CCN(C(=O)Nc3ccc(Cl)cc3)CC2)nc2cccnc21 | / | -11% | i | -19% | -3% | /
CN(C)c1ccc(-n2c(=O)c(C(=O)N3CCCC3)nc3cccnc32)cc1 | / | 8% | i | -9% | 6% | /
O=C(NCCc1ccccc1)c1cc(-c2ccsc2)c2nncn2n1 | / | -12% | 40µM* | ? | 10% | /
COc1ccc2[nH]c3c(c2c1)CCNC31CCN(C(=O)c2cccn2C)CC1 | i | 1%[12.5 µM] | ? | ? | 25µM* | -2%
